A selection: hits, their analogues and other compounds. The true share with any hit is near 2.4%.
D2 PAM-1: positive allosteric modulators of human D2 dopamine receptor; P14416; HEK293 T-REx D2, calcium flux, EC20 dopamine potentiation; potentiation, % at 10 µM; actives 0.34% (n = 340,000); AID 485347;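 active = potentiation over 3 SD above the plate norm, cut at about 30% in these data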
Target sequence (P14416 whole entry, looked up): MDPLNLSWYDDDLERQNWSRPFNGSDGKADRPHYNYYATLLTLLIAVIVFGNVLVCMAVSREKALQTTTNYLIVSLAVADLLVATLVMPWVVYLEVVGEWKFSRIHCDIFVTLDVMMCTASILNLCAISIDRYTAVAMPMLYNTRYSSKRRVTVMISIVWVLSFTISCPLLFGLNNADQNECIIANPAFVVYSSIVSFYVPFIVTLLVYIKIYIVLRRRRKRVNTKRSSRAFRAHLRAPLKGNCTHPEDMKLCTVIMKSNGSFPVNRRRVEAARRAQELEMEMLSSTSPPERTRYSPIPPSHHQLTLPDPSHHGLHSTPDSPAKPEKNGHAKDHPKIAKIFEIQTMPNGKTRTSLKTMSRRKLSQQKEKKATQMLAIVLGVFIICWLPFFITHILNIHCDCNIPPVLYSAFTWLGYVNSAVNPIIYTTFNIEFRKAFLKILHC
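Potentiation of an EC20 dopamine calcium response is measured in a force-coupled, tetracycline-inducible Hek293 Trex D2 line. Compound-only kinetic reads over 180 s flag agonists before dopamine addition.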
D2 PAM-2: positive allosteric modulators of human D2 dopamine receptor | P14416 | DiscoveRx D2 beta-arrestin cells, luminescence, 90 min; 100% = 57 uM dopamine signal | potentiation, % (concentration not given with the values) | actives 0.23% (n = 360,000); in the data active = potentiation above about 50%; inconclusive = mostly about 30% to 49%
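PathHunter D2 cells, attached overnight at 37 deg C, received compound in DMSO plus dopamine at EC20 (50 nM final) for 90 min at 37 deg C. Beta-arrestin recruitment was read as luminescence after 1 h with detection reagent at ambient temperature.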
D2 antagonist: antagonists of human D2 dopamine receptor. HEK293 TREx D2 cells, calcium flux, dopamine EC80. inhibition, % at 10 µM. actives 2% (n = 340,000). AID 485344; in the data active = inhibition above about 30%; inactive = below that, where a call was filed
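Measurement of antagonist activity uses fluorescent calcium dye in inducible HEK293 T-REx D2 cells: 10 s baseline, compound addition with 180 s read, EC80 dopamine addition with a further 180 s read.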
D2 ag-1: activates the human D2 dopamine receptor; HEK293 T-REx D2 cells, calcium flux agonist mode; activation, % at 2 µM; actives 0.53% (n = 340,000); AID 485358;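 active = activation over 3 SD above normal in the single-dose calcium agonist read, cut at about 30% in these data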
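Calcium-flux readout, 1 cycle/sec over 180 s following compound pin transfer, in inducible HEK293 Trex D2 cells (force-coupled); dopamine controls included. Positive calcium responses during this window marked compounds as potential agonists.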
D2 ag-2: agonists of human D2 dopamine receptor (beta-arrestin); activation, % (no concentration beside the values); P14416; actives 0.084% (n = 360,000); DiscoveRx PathHunter D2 beta-arrestin, luminescence, 90 min; 100% = 57 uM dopamine signal; in the data active = activation above about 40%; inconclusive = between about 15% and that limit
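Agonist mode: compounds alone added to overnight-plated D2 PathHunter cells for 90 min at 37 C, with 57 uM final dopamine (EC100) defining full response. Beta-arrestin recruitment detected by chemiluminescent reagent, read after 1 h at ambient temperature.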
Hits are given with their value; - = inactive; ? = inconclusive; . = no result given; ! = not confirmed by another sample.

SMILES	D2 PAM-1	D2 PAM-2	D2 antagonist	D2 ag-1	D2 ag-2
COc1ccc(Cl)cc1NC(=O)CSc1nnc(CN2CCOCC2)n1-c1ccc(Cl)cc1	-	-	75.9	-	-
Cc1ccc(C)c(OCCC(=O)OCC(=O)N2c3ccccc3NC(=O)C2(C)C)c1	-	-	42.3	-	-
Cc1nc([N+](=O)[O-])c(Br)n1CC(=O)c1ccc(F)cc1	-	-	33.6	-	-
CCCCCNC(=O)c1c[nH]c2ccc(S(=O)(=O)N3CCC4(CC3)OCCO4)cc2c1=O	-	-	-	-	-
CC(=O)c1ccc(OCC(=O)NC(=O)NC2CCCC2)cc1	.	-	.	.	-
COc1ccccc1C(=O)Nc1ccnn1C1CCN(CCCC2CCCC2)CC1	-	-	31	-	-
COc1ccc(CCNC(=O)C2C3CCC(C3)C2C(=O)O)cc1OC (stereo not drawn)	-	-	-	-	-
C=CCn1c(O)c(N=NC(=S)Nc2ccccc2F)c2ccccc21	-	-	68.3	-	-
COc1cc(C(=O)O/N=C2\C=CC(=O)C=C2C)cc(OC)c1OC	-	-	49.8	-	-
COc1cc(/C=C2\CC/C(=C\c3ccc(OCCO)c(OC)c3)C2=O)ccc1OCCO	-	-	-	76.2	-
CCN1CCN(c2nc(-c3ccccc3Cl)nc3ccccc23)CC1	-	-	38	-	-
Cc1ccc(S(=O)(=O)n2nc(C)c(S(=O)(=O)N3CCCCCC3)c2C)cc1C	-	.	.	.	.
N/C(=N\OC(=O)N1c2ccccc2Sc2ccccc21)c1ccccc1	-	-	-	-	-
OC1(c2cccc(F)c2)CCN(Cc2ccncc2)CC1	-	-	56	-	-
COc1ccc(OC)c(/C=C/C(=O)N(C)CC(=O)Nc2ccc(N3CCOCC3)cc2)c1	-	-	40	-	-
CCCCCNC(=O)c1c[nH]c2ccc(S(=O)(=O)N3CCC(C)CC3)cc2c1=O	-	.	.	-	.
CCOC(=O)[C@@H]1[C@H]2COc3cc(OC)ccc3[C@@H]2N2C(=O)N(c3cccc(C)c3)C(=O)[C@]12C	.	-	.	.	-
Cc1c(NC(=O)CSc2ccccc2F)c(=O)n(-c2ccccc2)n1C	45.6	-	-	-	-
CCOC(=O)C1CCN(Cc2cccc(Oc3ccccc3)c2)CC1	.	-	.	.	?
Cc1ccc(S(=O)(=O)Oc2ccccc2N2C(=O)C3CC=CCC3C2=O)cc1 (stereo not drawn)	-	-	40.4	-	-
O=C(COC(=O)C1(c2ccccc2F)CCCC1)N1CCNC1=O	-	-	-	-	-
Cc1ccc(-c2nn(-c3ccccc3)cc2C(=O)NCCCN2CCOCC2)cc1	-	-	31	-	-
CC1CCCCN1S(=O)(=O)c1ccc2c(c1)oc(=O)n2CC(=O)Nc1ccc(Cl)cc1 (stereo not drawn)	-	.	.	-	.
CCCCCCCC/C=C\CCCCCCCC(=O)NCCO	-	-	-	-	-
CCCN(CCC)CCCNC(=S)Nc1ccc2nc(N3CCCC3)cc(C)c2c1	-	-	-	-	-
SMILES	D2 PAM-1	D2 PAM-2	D2 antagonist	D2 ag-1	D2 ag-2
Cc1cccc(/C(N)=N/OC(=O)N2c3ccccc3Sc3ccccc32)c1	-	51.4	-	-	?
CCn1c(=O)c([N+](=O)[O-])c(NCCN(C)C)c2ccccc21	-	-	59.2	-	-
CCC(=O)N1CCc2cc(OC)c(OC)cc2C1COc1ccccc1OC (stereo not drawn)	38.4!	-	-	-	-
CCc1ccc(NC(=S)NC2CC3CCCC(C2)N3Cc2ccccc2)cc1 (stereo not drawn)	-	-	40.3	-	-
CCOC(=O)N1CCC(NC(=O)CCCN2C(=O)CSc3ncccc32)CC1	-	-	31.7	-	-
COCCn1c(SCC(=O)Nc2cccnc2Cl)nc2ccccc21	.	-	.	.	-
Fc1ccc(N2CCN(Cc3nnc(-c4ccccc4Cl)o3)CC2)cc1	-	.	.	-	.
Clc1ccccc1OCCCCN1CCCC1	-	-	-	-	-
Cc1ccc(C)c(NC(=O)COC(=O)c2cccc3c2C(=O)c2ccccc2C3=O)c1	-	54	-	-	?
COc1cc(C(CCN2CCCC2)c2c(OC)cc(OC)c3ccc(=O)oc23)cc(OC)c1OC (stereo not drawn)	-	-	33	-	-
Cc1cc2c(OCC(O)CNC3CCCCC3)cccc2[nH]1 (stereo not drawn)	-	-	60.2	-	-
COc1ccc2c(c1)c1c(c(=O)n(Cc3ccccc3)c(=O)n1Cc1ccccc1)n2C	-	.	.	-	.
Cc1cc(OCC(=O)O/N=C(\N)Cc2cccs2)ccc1Br	-	-	48.7	-	-
CCCCNC(=O)c1ccc2c(c1)S(=O)(=O)c1ccccc1C2=O	-	-	-	-	-
COc1ccccc1CCN1CCCC(CN(C)C(=O)c2ccoc2)C1 (stereo not drawn)	-	-	41.9	-	-
Cc1cc(-c2cc(C(=O)NCc3ccccc3)on2)nc(NCC2CC2)n1	-	-	-	-	-
Cc1cccc(-c2nc3c4ccccc4nc(NCc4ccc(Cl)cc4)n3n2)c1	-	.	.	.	.
CNC(=S)NC1CC2CCC(C1)N2Cc1ccccc1 (stereo not drawn)	-	-	63.6	-	-
Cc1ccc(-n2nc3c(N4CCC(C(=O)NCc5ccc(C)o5)CC4)nnc(C)c3c2C)cc1	31.3	-	-	-	-
CC(C(=O)NC(C)(C)C)N(C(=O)CS(=O)CC(=O)Nc1ccc(F)cc1)C1CCCC1 (stereo not drawn)	-	-	-	-	-
COc1ccc2sc(N(CCN(C)C)C(=O)/C=C/c3cccs3)nc2c1	-	-	35.8	-	-
COc1cc2c(cc1OC)-c1cc(Nc3ccc4c(c3)OCCO4)nc(=O)n1CC2	57	-	-	-	-
COC(=O)CSc1nnc(-c2ccc(S(=O)(=O)NCc3ccccc3Cl)cc2)o1	-	-	33	-	-
O=C(NCC1CCCO1)c1cccc(Br)c1 (stereo not drawn)	-	-	-	-	-
Cc1cc(C(=O)OCC(=O)Nc2cc(S(=O)(=O)N(C)C)ccc2C)c2ccccc2n1	-	-	37	-	-
CNc1snc(C)c1C(=O)OCC(=O)N(C)Cc1ccccc1	-	-	35.1	-	?
CCOC(=O)C1=NOC(CNC(=O)c2c(-c3ccccc3Cl)noc2C)C1 (stereo not drawn)	-	-	-	-	-
COc1ccc2c(c1)CC(C(=O)NCCc1ccc(S(N)(=O)=O)cc1)CO2 (stereo not drawn)	-	.	.	-	.
Cc1cc(C)c(CN2CCC(n3nccc3NC(=O)c3ccccc3Cl)CC2)cc1C	-	-	-	-	-
Cc1cc(C)n(CCCNC(=O)C(C)(C)Oc2ccc(Cl)cc2)n1	-	-	30.7	-	-
